Screening data from PubChem.
Rows were chosen to be rich in hits. Some 10% of all compounds tested hit in one or more screens of this group.
GLS inh: glutaminase GLS (human) inhibition | GLS enzymatic activity, qHTS titration | AID 624170 | Potency, µM (doses to about 45.5 µM), most hits filed as inhibitors | O94925 | actives 0.21% (n = 410,000)
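Human kidney-isoform GLS in 45 mM KH2PO4 pH 8.2, 0.02% Tween-20, with compound, started with 1mM L-Glutamine (added stock). Glutamate oxidase/HRP/Amplex red coupled fluorescence read at start and after 30 min at RT.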
JMJD2A Tudor: inhibitors of human JMJD2A Tudor domain; Potency, µM (series often up to 114 µM), usual class: inhibitors; actives 4.4% (n = 390,000); AlphaScreen JMJD2A-Tudor / H3K4me3 peptide binding; AID 504339; O75164; also: nearly all actives have a fitted effect of over 50% in size
Target sequence (O75164 whole entry, looked up, the tested form may be a part): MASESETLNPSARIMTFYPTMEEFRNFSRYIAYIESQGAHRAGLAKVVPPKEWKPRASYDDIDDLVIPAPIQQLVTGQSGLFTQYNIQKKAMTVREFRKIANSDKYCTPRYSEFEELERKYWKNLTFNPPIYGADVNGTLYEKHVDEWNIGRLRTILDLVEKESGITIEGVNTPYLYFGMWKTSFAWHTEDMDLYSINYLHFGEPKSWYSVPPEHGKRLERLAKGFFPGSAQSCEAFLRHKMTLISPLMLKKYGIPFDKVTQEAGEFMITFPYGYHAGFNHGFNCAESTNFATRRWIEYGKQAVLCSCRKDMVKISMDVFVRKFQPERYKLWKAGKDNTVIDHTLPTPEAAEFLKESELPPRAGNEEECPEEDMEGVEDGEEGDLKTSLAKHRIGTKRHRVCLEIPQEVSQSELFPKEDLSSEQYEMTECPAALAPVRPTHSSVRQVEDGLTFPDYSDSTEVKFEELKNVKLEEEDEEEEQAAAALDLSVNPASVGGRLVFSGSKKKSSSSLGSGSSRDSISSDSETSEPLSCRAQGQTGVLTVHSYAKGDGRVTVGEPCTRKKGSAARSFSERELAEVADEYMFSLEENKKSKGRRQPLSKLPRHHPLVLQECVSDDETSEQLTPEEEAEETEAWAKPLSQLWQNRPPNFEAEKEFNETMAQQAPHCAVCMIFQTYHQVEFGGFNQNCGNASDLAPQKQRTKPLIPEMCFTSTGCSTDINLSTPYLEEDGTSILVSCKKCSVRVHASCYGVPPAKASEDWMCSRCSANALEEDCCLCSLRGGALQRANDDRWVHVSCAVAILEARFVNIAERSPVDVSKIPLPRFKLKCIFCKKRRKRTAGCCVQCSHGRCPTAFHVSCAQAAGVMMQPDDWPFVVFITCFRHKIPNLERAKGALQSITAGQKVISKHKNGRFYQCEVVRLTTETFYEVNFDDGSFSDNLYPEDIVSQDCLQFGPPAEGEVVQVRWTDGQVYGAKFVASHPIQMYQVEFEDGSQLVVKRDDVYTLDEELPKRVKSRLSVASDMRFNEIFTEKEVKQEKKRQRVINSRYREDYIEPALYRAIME
BAZ2B inh: blocks human BAZ2B | Q9UIF8 | AlphaScreen BAZ2B-H3K14Ac peptide displacement | Potency, µM (doses to about 114 µM), most hits filed as inhibitors | actives 4.4% (n = 360,000) | AID 504333; also: nearly all actives have a fitted effect of over 60% in size
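BAZ2B (50 nM) with biotin-H3(5-23)K14Ac peptide (50 nM) in PBS pH 7.4, 0.01% Tween-20, preformed 30 min, then compound 30 min at room temperature; top concentration 110uM. AlphaScreen streptavidin donor/nickel chelate acceptor beads (10 ug/mL final), 20 min dark, signal read.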
G9a block: inhibitors of human histone lysine methyltransferase G9a | Q96KQ7 | G9a H3K9 monomethylation, AlphaScreen, 2 h | Potency, µM (titrated, usually from 102 µM), most hits filed as inhibitors | actives 8.8% (n = 350,000) | AID 504332; also: nearly all actives have a fitted effect of over 75% in size
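Compounds were preincubated with 20 nM G9a for 15 min, after which biotinylated H3K9 peptide (500 nM) and SAM (20 uM) started a 2 h room-temperature reaction. Monomethylated product was quantified by antibody-based AlphaScreen chemiluminescence.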
HP1b chromo inh: HP1-beta chromodomain-methylated histone interaction inhibition | AlphaScreen HP1-beta / biotin-H3K9me3 peptide binding | Potency, µM (top dose mostly 114 µM), usual class: inhibitors | actives 0.56% (n = 390,000); also: nearly all actives have a fitted effect of over 70% in size
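Compound inhibition of the preformed complex between 50 nM HP1-beta and 50 nM biotinylated H3K9me3 peptide was read by AlphaScreen. Buffer was PBS pH 7.4 with 0.01% Tween-20. Incubations ran 30 min at room temperature, with 10 ug/mL donor/acceptor beads.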
Large screens that a line does not name were inactive. Calls follow the shape of the dose curve; as a rule, active = well fitted curve in the direction sought with a large enough effect; inconclusive = small, poorly fitted or top-dose-only effect, or another doubt; inactive = no such curve, though single readings can be large; an effect the other way counts as inactive or inconclusive.

CCN(CC)c1ccc(N=Cc2cc(Br)ccc2O)cc1	JMJD2A Tudor 39.8µM, G9a block 14.1µM
COc1ccccc1NC(=O)CSc1ncc2c(n1)-c1ccccc1N(Cc1ccccc1C)S2(=O)=O	none
O=C(NCc1ccc(F)cc1)c1cc(C2CCCN(C(=O)C3CCCCC3)C2)on1 (stereo unspecified)	none (no result: JMJD2A Tudor, BAZ2B inh, G9a block, HP1b chromo inh)
CC(=O)Nc1ccc(NC(=O)C(C)Sc2nc3ccccc3c(=O)n2Cc2ccco2)cc1 (stereo unspecified)	G9a block 56µM
COc1ccc(OC)c(NC(=O)/C=C/c2ccc(S(=O)(=O)N3CCOCC3)cc2)c1	G9a block 50.1µM
Cc1nc(NS(=O)(=O)c2ccccc2)sc1NC(=O)Nc1ccc(Cl)cc1	JMJD2A Tudor inconclusive, BAZ2B inh 50µM
C[C@]12C=CC(=O)N[C@@H]1CC[C@@H]1C2CC[C@]2(C)C(C(=O)Nc3cc(C(F)(F)F)ccc3C(F)(F)F)CC[C@@H]12 (stereo partly specified)	none (no result: JMJD2A Tudor, BAZ2B inh, HP1b chromo inh)
CC1=NN(C(=O)c2ccncc2)C(=O)C1N=Nc1ccc2ccccc2c1 (stereo unspecified)	JMJD2A Tudor inconclusive, HP1b chromo inh 25µM (no result: BAZ2B inh, G9a block)
O=C(O)CSc1c[nH]c2ccccc12	none
O=C(CNc1ccc2ccccc2c1)N/N=C/c1ccncc1	G9a block 1.41µM
Cc1cccc(CCNC(=O)c2nc(-c3ccc(Cl)cc3)n3c2CCCCC3)c1	JMJD2A Tudor 14µM, BAZ2B inh 10µM, G9a block 11µM
O=C(CN1C(=O)CCc2cc(S(=O)(=O)N3CCOCC3)ccc21)Nc1cccc(Cl)c1	none
CCOC(=O)c1cc2cc(OCc3ccccc3)ccc2nc1C	none
CCc1nc2c(OCC(=O)C(C)(C)C)cccn2c1N(C)C(=O)COc1ccccc1	none (no result: JMJD2A Tudor, BAZ2B inh, G9a block, HP1b chromo inh)
CNC(=S)N(CCc1c(C)[nH]c2ccc(Cl)cc12)Cc1cc(OC)c(OC)c(OC)c1	JMJD2A Tudor inconclusive, BAZ2B inh inconclusive, G9a block 32µM
O=C(CC1OC(=O)c2ccccc21)Nc1cc(S(=O)(=O)N2CCOCC2)ccc1OCC(F)(F)F (stereo unspecified)	G9a block 13µM
O=C(NCc1cccnc1)c1ccc(-c2cccc(Cl)c2Cl)o1	BAZ2B inh 70.8µM (no result: G9a block)
Cc1ccc(C2C(C(=O)c3sc(C)nc3C)=C(O)C(=O)N2CCN(C)C)o1 (stereo unspecified)	G9a block 45µM
CCOc1ccccc1NC(=O)N1CCc2c(sc3c2CCCC3)C1c1ccccc1 (stereo unspecified)	none
O=C1CCCC2=C1C1(CCCC1)N=C(Nc1nc3cc4ccccc4cc3o1)N2	JMJD2A Tudor 89µM (no result: GLS inh, BAZ2B inh, G9a block, HP1b chromo inh)
COc1ccc(N2CCN(c3cc(C(=O)NC4CCCCC4)ncn3)CC2)cc1OC	none (no result: JMJD2A Tudor, BAZ2B inh, G9a block, HP1b chromo inh)
N#CNc1nc(O)cc(=O)[nH]1	G9a block 50.1µM
C#CCOCCOCCOCCNc1nc(N2CCN(C(=O)[C@H](CO)n3cc([C@@H](N)C(C)C)nn3)CC2)nc(N2CCN(C(=O)[C@H](CCC(=O)O)n3cc([C@@H](N)CCCCN)nn3)CC2)n1	JMJD2A Tudor inconclusive (no result: BAZ2B inh, G9a block)
CC(=O)N1CCCc2cc(S(=O)(=O)NC(C(=O)NC3CCCCC3)C(C)C)ccc21 (stereo unspecified)	G9a block 35µM
O=[N+]([O-])c1cc2c(cc1/C=N/NS(=O)(=O)c1ccc(Br)cc1)OCO2	G9a block 11µM, HP1b chromo inh inconclusive
S=c1[nH]c(-c2ccccc2)cn1/N=C/c1ccc(Br)cc1	G9a block 13µM
O=S(=O)(/N=C(/NC(=S)Nc1ccccc1)c1ccccc1)c1ccc(Cl)cc1	G9a block 11.2µM, HP1b chromo inh inconclusive
CCc1ccc2nc(N(Cc3cccnc3)C(=O)c3ccc(C#N)cc3)sc2c1	BAZ2B inh inconclusive
COc1ccc(Nc2cc(C)c3cc(NC(=O)COc4cccc(C)c4)ccc3n2)cc1	JMJD2A Tudor inconclusive, BAZ2B inh inconclusive, G9a block inconclusive
CC[N+](C)(CC)CCC/C(=N/O)C(O)(c1ccccc1)c1ccccc1	JMJD2A Tudor inconclusive, G9a block 50µM
Cc1ccc2sc(N(CCCN(C)C)C(=O)c3nc4ccccc4s3)nc2c1C	G9a block 44.7µM, HP1b chromo inh inconclusive
COc1ccc(C)cc1NS(=O)(=O)c1cnc(N)nc1	none
CCN(CC)c1ccc2cc(-c3nc4ccccc4[nH]3)c(=O)oc2c1	GLS inh inconclusive
COc1cc(OC)c2c(-c3ccccc3)cc(=O)oc2c1C(CCN1CCCCC1)c1ccc(N(C)C)cc1 (stereo unspecified)	JMJD2A Tudor 11.2µM, BAZ2B inh 15.8µM, G9a block inconclusive, HP1b chromo inh inconclusive
